Rows were chosen to be rich in hits. Some 21% of all compounds tested hit in one or more screens of this group.
NS1 inh – influenza NS1 inhibition; Potency, µM (highest dose often 46.1 µM), without a hit: at the highest dose activity, positive = more growth; 0.4% of 270,000 active; AID 2326; calls by dose curve; note: potency is the fitted concentration of half-maximal effect; actives are rising curves; nearly all actives have a fitted effect of over 50% in size
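Compounds were scored for reversing the slow growth caused by influenza A NS1 in S. cerevisiae, measured by optical density at 600 nm. Assay medium contained 2% galactose at pH 6.0; NS1-free yeast of the same strain were the positive control.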
Pf growth 48h – P. falciparum growth inhibition at 48 hours (one generation); 5.9% of 310,000 active; P. falciparum luciferase growth in erythrocytes, 48 h; AID 504832; Potency, µM (titrated, usually from 28.7 µM), inactives show at the top dose activity change, negative = inhibition, hits mostly inhibitors; note: potency is the fitted concentration of half-maximal effect; % is set by controls: 0 for no effect and ±100 for the full control effect
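Read-out is firefly luciferase luminescence from an integrated reporter in P. falciparum, so falling signal marks reduced parasite growth. Infected erythrocytes were at 2% hematocrit and 0.1% parasitemia (final) in Albumax-supplemented RPMI 1640.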
Sm TGR block – inhibitors of Schistosoma mansoni thioredoxin glutathione reductase; Q962Y6; purified TGR, DTNB reduction, TNB absorbance 405 nm; Potency, µM (highest dose often 114 µM), for inactives: at the highest dose activity change, negative = inhibition, most hits filed as inhibitors; 3% of 360,000 active; AID 485364; note: potency is the fitted concentration of half-maximal effect; % is set by controls: 0 for no effect and ±100 for the full control effect; nearly all actives have a fitted effect of over 60% in size
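First, TGR (20 nM dispensed) and NADPH were mixed with compound. Second, a 15 min room-temperature incubation followed. Third, further NADPH and then DTNB were added to start the reaction. Finally, TNB absorbance was monitored kinetically.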
CHX counter – counter-screen hit for Shiga toxin inhibitors, cycloheximide. cell reporter, cycloheximide protein synthesis inhibition counterscreen. max response, %. 12% of 300,000 active. AID 2314; in the data active = max response mostly above about 13%, no sharp cut-off; inactive = mostly below about 14%; note: read at 38.3 µM for the half of the compounds with a filed dose; 0% is about no effect
Pf growth 96h – P. falciparum growth inhibition at 96 hour, primary screen for plastid delayed-death inhibitors; Potency, µM (doses to about 28.7 µM), without a hit: top-dose activity change, negative = inhibition, usual class: inhibitors; AID 504834; P. falciparum luciferase reporter growth, 96 h; 6.9% of 320,000 active; note: potency is the fitted concentration of half-maximal effect; % is set by controls: 0 for no effect and ±100 for the full control effect
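Compounds incubated with erythrocytes infected by luciferase-expressing P. falciparum (2% hematocrit, 0.05% parasitemia final) for 96 hours, 37 C in 5% CO2. Growth inhibition scored as decreased luciferase luminescence.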
Shiga inhibitor – inhibitors of Shiga toxin in Vero cells; Vero cells, Shiga toxin protein synthesis inhibition reporter; inhibition, % at 38.7 µM; 9.2% of 290,000 active; AID 2315; in the data active = inhibition mostly above about 28%, no sharp cut-off; inactive = mostly below about 43%; note: 0% is about no effect
Starred values were filed as active, the others as inactive; i = inactive; ? = inconclusive; · = not tested or not shown; ! = repeats disagree; [ ] = another dose, or the depositor's remark. Unless noted, calls come from the whole dose curve; as a rule, active = well fitted curve in the direction sought with a large enough effect; inconclusive = small, poorly fitted or top-dose-only effect, or another doubt; inactive = no such curve, though single readings can be large; an effect the other way counts as inactive or inconclusive.

SMILES	NS1 inh	Pf growth 48h	Sm TGR block	CHX counter	Pf growth 96h	Shiga inhibitor
COc1ccc(NC(=O)CN2CCN(c3ccccc3C)CC2)cc1	-25%	-10%	2%	0	?	4
COc1ccc(NC(=O)c2cc(S(=O)(=O)N3CCCC(C)C3)cn2C)c(OC)c1 (centres undefined)	·	·	1%	·	·	·
N#Cc1ccc(-c2nc3cc(Cl)ccc3c(=O)n2O)cc1	-77%	?	0%	-3	-11%	-1
Cc1cccc(C)c1OCCSc1nc2ccccc2n1CC(=O)O	16%	30%	-1%	-1	12µM*	·
Cc1cccc(C)c1OCC(O)CN1CCN(c2ccccc2)CC1 (centres undefined)	-2%	-1%	·	-6	20%	23
CC(=O)c1cccc(OCC(O)CNCCOc2ccc(C)cc2)c1 (centres undefined)	15%	7%	-14%	-7	23%	-5
CN(C)CCNC(C(=O)Nc1cccc(C(F)(F)F)c1)c1ccccc1 (centres undefined)	2%	-30%	-17%	-3	-12%	-3
Oc1ccc2ccccc2c1N=Nc1ccccc1F	2%	-21%	-24%	4	?	21
Cc1cc2oc(=O)cc(CN3CCCCC3C)c2cc1C(C)C (centres undefined)	-8%	15µM*	-2%	-2	?	-5
CC(=O)N1c2ccc(S(=O)(=O)N3CCC(C(=O)Nc4ncccc4C)CC3)cc2CC1C (centres undefined)	-4%	4%	1%	-4	?	-2
Cc1c(Cl)c(=O)oc2cc(OP(=O)(OCCCl)OCCCl)ccc12	·	13µM*	·	·	?	·
N#Cc1c(NC(=O)C(F)(F)F)sc2c3c(=O)c4ccccc4c(=O)c=3oc3ccccc3c12	-2%	·	·	·	·	·
O=C1O/C(=C\c2ccccc2)c2ccccc21	0%	21%	5%	31*	?	45*
Cc1ccc(C)c(N=Cc2c(O)c3ccccc3oc2=O)c1	3%	45%	2%	6	1%	·
Cc1ccc(C)c(NC(=O)c2cnn(-c3ccc(F)cc3F)c2C2CCNCC2)c1	·	·	-1%	·	·	·
Cc1c(CNC2CCCCCC2)c(C(=O)O)c(C)n1Cc1ccc(F)cc1Cl	·	·	2%	·	·	·
C=CCNc1nc2ccccc2nc1NS(=O)(=O)c1ccc(OC)cc1	-13%	-2%[0.00184 µM]	0%	-2	8%	-2
Cc1cccc(-c2nc(CN3CCCC(C(=O)NCCc4ccc(Cl)cc4)C3)c(C)o2)c1 (centres undefined)	·	·	-2%	·	·	·
Cc1c(C(=O)Nc2ccccc2F)sc2ncn(CC(=O)N3CCCCC3)c(=O)c12	6%	-3%	-2%	22	?	31
C/C(CC(=O)Nc1cccc(Cl)c1Cl)=N\NC(=O)c1ccccc1C	3%	?	-28%	11*	?	18
Cc1ccc(CSc2ncnc3ccccc23)cc1	-7%	-5%	1%	21*	31%	34
CC(C)Oc1cccc(C(=O)NC(=S)Nc2ccc(Cl)c(C(=O)O)c2)c1	-52%	52%	40µM*	8	?	32
O=C1CC(=Nc2ccccc2)NN1c1ccccc1	11%	?	9%	14*	13µM*	-2
CCN1CCN(Cc2ccc(OC)c(OCc3ccccc3)c2)CC1	0%	-11%	21%	-1	32%	-5
COc1ccccc1CN1C(=O)CN(C2CCCCCC2)C(=O)C1c1ccc(F)cc1 (centres undefined)	6%	?	12%	-2	10µM*	-4
SMILES	NS1 inh	Pf growth 48h	Sm TGR block	CHX counter	Pf growth 96h	Shiga inhibitor
CCOC(=O)N1CCN(C(=O)COC(=O)c2ccccc2NCCO)CC1	·	0%	-1%	·	-5%	·
CCCCNC(=O)NS(=O)(=O)c1ccc(C(=O)O)cc1	·	·	·	-4	·	-10
CCNS(=O)(=O)c1ccc(Br)c(OC)c1	8%	·	-10%	-3	20%	-8
Cc1ccc(NC(=O)CNCc2ccccc2Cl)cc1S(=O)(=O)N(C)C	1%	·	-11%	40*	?	58*
O=C(Nc1c(Cl)cc(Cl)cc1C(=O)NCc1cccnc1)c1ccc(Cl)cc1Cl	-7%	1.5µM*	6%	1	18%	24
CC(=O)Nc1nc(-c2ccc3c(c2)OCO3)cs1	-4%	204%	2%	53*	128%	61*
COc1ccc2c(C)cc(N3CCN(c4ccc(F)cc4)CC3)nc2c1	-4%	?	-18%	-3	·	-5
CS(=O)(=O)c1ccc(C(=O)OC2CCOC2=O)cc1[N+](=O)[O-] (centres undefined)	0%	6.6µM*	2.8µM*	-1	?	2
O=C(CNC(=O)/C(=C/c1ccccc1)NC(=O)c1ccc(Br)cc1)OCc1ccccc1	15%	20%	-12%	-12	-29%	-22
CCOC(=O)C1=C(C)N(c2ccc(Cl)cc2)C(=O)NC1c1cccc([N+](=O)[O-])c1 (centres undefined)	-26%	?	3%	-2	?	10
O=C(NCc1ccco1)c1csc2c1CCCCC2	-8%	28%	-4%	22*	-9%	19
CCc1ccc(N(CC)C(=O)Cn2cnc3sc(C)c(S(=O)(=O)N4CCN(c5ncccn5)CC4)c3c2=O)cc1	·	·	11%	·	·	·
COc1ccc(CCNC(=O)CO/N=C/c2cc3c(cc2Br)OCO3)cc1OC	·	1%	4%	-4	?	-13
CCCCC(=O)N1CCN(c2nc3ccc(OCC)cc3s2)CC1	-9%	?	4%	13	12µM*	-2
COc1cc2c(cc1OC)C1O[C@](c3ccsc3)(C2)OC2=C1C(=O)OC1(CCCCC1)C2	5%	?	?	-1	1.3µM*	i
C=CCn1c(CCC(=O)O)ccc1-c1ccc(OC)cc1	7%	-1%	45µM*	0	-25%	-2
O=C(Cn1cnc(S(=O)(=O)N2CCCCC2)c1)NCc1ccco1	-4%	17%	-15%	-6	?	-13
Cc1nn(C)cc1NC(=O)CC12CC3CC(CC(C3)C1)C2	-3%	7%	-10%	-4	31%	-5
CCOC(=O)c1ccccc1-c1cn2cc(Cl)ccc2n1	·	?	-5%	15	38%	52
CN1CCc2nc(SCC(=O)Nc3cccc(F)c3)c(C#N)c(-c3cccs3)c2C1	26%	13µM*	20µM*	37	10µM*	53*
Cc1oc(-c2ccccc2)nc1CN1C(=O)C(C)N=C(c2ccccc2F)c2cc(Cl)ccc21 (centres undefined)	-19%	?	-2%	-2	2.3µM*	-14
COC(=O)c1cc(CSc2nc3ccccc3[nH]2)oc1C	-14%	·	-17%	32*	92%	36*

Assay outcomes deposited in PubChem BioAssay by National Center for Advancing Translational Sciences (NCATS).
